Results published in PubChem BioAssay (NCI).
About 79,000 compounds went through this panel and 15% of them were active in at least one assay; those are over-represented in the sample as a whole. Activity calls are given as the source filed them. Cut-off read from the data, not from the text of the source: active = growth inhibition above about 70%; inactive = the rest.

Legend:
[1] = NCI Yeast Anticancer Drug Screen. Data for the rad52 strain (AID 147);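 note: 0% = growth of vehicle-treated control cultures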; conditions: S. cerevisiae rad52 mutant growth inhibition, stronger effect = higher value
Summary of the method: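 Inhibition of yeast growth, referenced to vehicle controls, was the measured output for a strain with defective DNA damage repair.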

[2] = NCI Yeast Anticancer Drug Screen. Data for the wt1 strain (AID 149);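 note: 0% = growth of vehicle-treated wt1 cultures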; conditions: S. cerevisiae wt1 strain (SPY 50644) growth inhibition, stronger effect = higher value
Summary of the method: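 wt1 yeast, compound-treated; % growth inhibition vs vehicle control.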

[3] = NCI Yeast Anticancer Drug Screen. Data for the rad50EPP+ strain (AID 151);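 note: 0% = growth of vehicle-treated control cultures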; conditions: S. cerevisiae rad50 mutant strain, stronger effect = higher value
Summary of the method: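 Genetically defined yeast (rad50EPP+, DNA damage repair alteration) is grown with compound, and inhibition of growth is expressed relative to vehicle-treated controls.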

[4] = NCI Yeast Anticancer Drug Screen. Data for the mgt1 strain (AID 153); conditions: S. cerevisiae mgt1 mutant growth inhibition, stronger effect = higher value
Summary of the method: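 In the mgt1 strain, test compounds were added and growth inhibition was determined relative to vehicle-treated controls.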

[5] = NCI Yeast Anticancer Drug Screen. Data for the rad50 strain (AID 155);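 note: 0% = growth of vehicle-only cultures of the same strain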; conditions: S. cerevisiae rad50 strain growth inhibition, stronger effect = higher value
Summary of the method: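 Genetically altered yeast (DNA repair pathway); compound treatment; growth inhibition vs vehicle ctrl.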

[6] = NCI Yeast Anticancer Drug Screen. Data for the mec2-1 strain (AID 157); conditions: S. cerevisiae mec2-1 strain, stronger effect = higher value
Summary of the method: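 Each compound was tested on mec2-1 yeast, a strain altered in DNA damage repair or cell cycle control. Growth inhibition is reported relative to vehicle.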

[7] = NCI Yeast Anticancer Drug Screen. Data for the sgs1 mgt1 strain (AID 161);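 note: 0% = growth of cultures given vehicle only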; conditions: S. cerevisiae sgs1 mgt1 strain, stronger effect = higher value
Summary of the method: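 Inhibition of yeast growth, normalised to vehicle-treated controls, is reported for a strain bearing genetic alterations in DNA damage repair.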

[8] = NCI Yeast Anticancer Drug Screen. Data for the CLN2oe strain (AID 163);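 note: 0% = growth of vehicle-only control cultures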; conditions: S. cerevisiae CLN2oe strain, stronger effect = higher value
Summary of the method: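 First, the altered yeast strain was treated with each compound; second, its growth was measured; finally, inhibition was derived by comparison with vehicle controls.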

[9] = NCI Yeast Anticancer Drug Screen. Data for the cln2 rad14 strain (AID 165);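 note: 0% = growth equal to vehicle treated cultures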; conditions: S. cerevisiae cln2 rad14 strain, stronger effect = higher value
Summary of the method: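 Test compounds were added to cln2 rad14 yeast cultures; inhibition of growth was then determined by comparison with vehicle treatment.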

[10] = NCI Yeast Anticancer Drug Screen. Data for the bub3 strain (AID 167); conditions: S. cerevisiae bub3 mutant strain, stronger effect = higher value
Summary of the method: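 Yeast carrying a defined mutation is treated with each compound, and growth is compared with that of vehicle-exposed cells to give inhibition.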

[11] = NCI Yeast Anticancer Drug Screen. Data for the wt2 strain (AID 169);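 note: 0% = growth of vehicle-treated yeast cultures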; conditions: S. cerevisiae wt2 strain growth inhibition, stronger effect = higher value
Summary of the method: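 The panel's yeast strains carry defined changes in DNA repair or cell cycle genes. Each strain is grown with compound, and growth loss is scored relative to vehicle.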

[12] = NCI Yeast Anticancer Drug Screen. Data for the mlh1 strain (AID 171);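 note: 0% = growth of vehicle-treated control cultures of the same strain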; conditions: S. cerevisiae mlh1 strain growth inhibition, stronger effect = higher value
Summary of the method: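 Inhibition values reflect reduced yeast growth in the presence of compound, referenced to vehicle controls, using a strain chosen for its alteration in DNA repair or cell cycle control.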

[13] = NCI Yeast Anticancer Drug Screen. Data for the sgs1 strain (AID 173);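 note: 0% = growth of vehicle-only control cultures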; conditions: S. cerevisiae sgs1 mutant, stronger effect = higher value
Summary of the method: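 Vehicle-treated cultures served as reference for growth inhibition of a yeast strain altered in DNA damage repair or cell cycle control after compound exposure.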

[14] = NCI Yeast Anticancer Drug Screen. Data for the mlh1 rad18 strain (AID 175); conditions: S. cerevisiae mlh1 rad18 strain growth inhibition, stronger effect = higher value
Summary of the method: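 Inhibition values reflect reduced growth of mutant yeast versus vehicle-treated controls following compound exposure; the mutations affect DNA damage repair.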

[15] = NCI Yeast Anticancer Drug Screen. Data for the rad18 strain (AID 177); conditions: S. cerevisiae rad18 mutant growth inhibition, stronger effect = higher value
Summary of the method: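 Steps: expose repair-mutant yeast to compound; measure growth; express as inhibition relative to vehicle control.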

[16] = at 5.0 µM (retest, dose inferred, filed as 0.5)
[17] = at 50.0 µM (retest, dose inferred, filed as 5.0)

Measured: growth inhibition

O=C1C=C(N2CCN(c3ccccn3)CC2)C(=O)c2c(O)ccc(O)c21
inactive: [1]; at 1.2 µM 3% | [1]; at 3.7 µM 8% | [1]; at 11.0 µM 19% | [1]; at 33.0 µM 33% | [1]; at 100.0 µM 45% | [2]; at 1.2 µM 10% | [2]; at 3.7 µM 13% | [2]; at 11.0 µM 15% | [2]; at 33.0 µM 21% | [2]; at 100.0 µM 26% | [3]; at 1.2 µM -4% | [3]; at 3.7 µM -3% | [3]; at 11.0 µM 4% | [3]; at 33.0 µM 17% | [3]; at 100.0 µM 26% | [4]; at 1.2 µM 5% | [4]; at 3.7 µM 8% | [4]; at 11.0 µM 14% | [4]; at 33.0 µM 20% | [4]; at 100.0 µM 47% | [5]; at 1.2 µM -3% | [5]; at 3.7 µM -8% | [5]; [16] 28% | [5]; at 11.0 µM 0% | [5]; at 33.0 µM 37% | [5]; at 100.0 µM 55% | [6]; at 1.2 µM 7% | [6]; at 3.7 µM 8% | [6]; [16] -17% | [6]; at 11.0 µM 10% | [6]; at 33.0 µM 19% | [6]; at 50.0 µM 65.2% | [6]; at 100.0 µM 27% | [7]; [16] 8% | [8]; at 1.2 µM 11% | [8]; at 3.7 µM 7% | [8]; at 11.0 µM 13% | [8]; at 33.0 µM 21% | [8]; at 100.0 µM 21% | [9]; [16] -6% | [9]; [17] 15% | [9]; at 50.0 µM 25.9% | [10]; at 1.2 µM 4% | [10]; at 3.7 µM 3% | [10]; [16] 5% | [10]; at 11.0 µM 10% | [10]; at 33.0 µM 23% | [10]; at 100.0 µM 34% | [11]; at 1.2 µM 4% | [11]; at 3.7 µM 9% | [11]; at 11.0 µM 15% | [11]; at 33.0 µM 32% | [11]; at 100.0 µM 52% | [12]; at 1.2 µM 7% | [12]; at 3.7 µM 12% | [12]; at 11.0 µM 21% | [12]; at 33.0 µM 42% | [13]; at 1.2 µM 8% | [13]; at 3.7 µM 11% | [13]; at 11.0 µM 22% | [13]; at 33.0 µM 63% | [14]; [16] 10% | [15]; at 1.2 µM 1% | [15]; at 3.7 µM 4% | [15]; at 11.0 µM 17% | [15]; at 33.0 µM 46% | [15]; at 100.0 µM 68%
active: [5]; [17] 94% | [5]; at 50.0 µM 84.5% | [6]; [17] 84% | [7]; [17] 91% | [7]; at 50.0 µM 82.7% | [10]; [17] 71% | [10]; at 50.0 µM 88.8% | [12]; at 100.0 µM 75% | [13]; at 100.0 µM 82% | [14]; [17] 94% | [14]; at 50.0 µM 72.5%
